From PubChem BioAssay (Tox21)
Where “and” joins values, the source holds several entries; their conditions need not be identical. Equal values may be shown once. Results filed as inconclusive are left out. The source holds several records for some structures; these can differ, active in one and inactive in another. Calls of active or inactive are those of the source. Unless noted, calls follow the shape of the full dose curve.

What was measured:
[1] = Nuclear factor erythroid 2-related factor 2/antioxidant responsive element (Nrf2/ARE) small molecule agonists: qHTS cell viability counter screen in human keratinocytes (AID 1919968; active = well fitted curve in the direction sought with a large enough effect in the repeat runs; an effect the other way counts as inactive or inconclusive; also: nearly all actives have a fitted effect of over 55% in size; also: potency is read from the fitted curve at half-maximal effect)
Outline: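 CellTiter-Fluor fluorescence, read 1 h after reagent, gave viability in the same wells as the ARE-luciferase assay. KeratinoSens cells (1,500/well) had 23 h compound exposure at 37 C/5% CO2 following 5 h plating.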

[2] = Nuclear factor erythroid 2-related factor 2/antioxidant responsive element (Nrf2/ARE) small molecule agonists: luciferase reporter gene qHTS assay in human keratinocytes (AID 1919969); also: nearly all actives have a fitted effect of over 35% in size; also: potency is read from the fitted curve at half-maximal effect
[3] = target: Gonadotropin-releasing hormone receptor (Homo sapiens) (UniProt P30968); experiment: Human gonadotropin-releasing hormone receptor (GnRHR) small molecule agonists, calcium flux assay in GnRHR-HEK293 cells (AID 1920063); also: nearly all actives have a fitted effect of over 35% in size
Outline: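 Agonist mode: compounds at 15 concentrations, in triplicate, went onto calcium dye-loaded GnRHR-HEK293 cells. Intracellular calcium was then followed as 480/540 nm fluorescence at 1 s intervals over 3 min.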

[4] = target: KiSS-1 receptor (Homo sapiens) (UniProt Q969F8); experiment: Human kisspeptin (KISS1R) small molecule agonists, calcium flux assay in KISS1R-HEK293 cells (AID 1920064; active = well fitted curve in the direction sought with a large enough effect in the repeat runs; an effect the other way counts as inactive or inconclusive)
Outline: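 Agonist mode: intracellular calcium rise tracked at 1 s intervals over 3 min (480/540 nm) immediately after compound addition to dye-loaded KISS1R-HEK293 stable cells. Each compound tested at 15 concentrations in triplicate.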

[5] = G protein-coupled receptor (GPCR) small molecule agonists, calcium flux assay: HEK293 wild type cell line counter screen (AID 1920065)
Outline: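 Calcium flux counter screen: compound added in agonist mode at 15 concentrations in triplicate to dye-loaded parental HEK293 cells. Fluorescence (480/540) read kinetically for 3 min; ATP served as positive control.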

[6] = p53 small molecule agonists, cell-based qHTS assay with human liver microsomes (AID 1963577); also: potency is read from the fitted curve at half-maximal effect;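 as to activation: p53 response element beta-lactamase reporter cells with liver microsomes plus NADPH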
Outline: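 With metabolic activation: human liver microsomes (0.5 mg/mL final) plus NADPH (0.5 mg/mL final) added alongside compounds to p53RE-bla cells; 16 h 37 C exposure; beta-lactamase read by LiveBLAzer fluorescence.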

[7] = p53 small molecule agonists, cell-based qHTS assay with human liver microsomes: qHTS cell viability counter screen (AID 1963579); also: nearly all actives have a fitted effect of over 45% in size
Outline: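 Metabolic activation used human liver microsomes and NADPH, both 0.5 mg/mL final, over 16 hours at 37 C on p53RE-bla cells (4,000/well). Cytotoxicity measured by CellTiter-Glo luminescence, 30 min at room temperature.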

[8] = p53 small molecule agonists, cell-based qHTS assay with rat liver microsomes: qHTS cell viability counter screen (AID 1963580); also: nearly all actives have a fitted effect of over 45% in size
Outline: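 Luminescent ATP readout (CellTiter-Glo, 30 min at room temperature) reports viability of p53RE-bla HCT-116 cells after 16 h at 37 C with test compounds under metabolic activation by rat liver microsomes and NADPH at 0.5 mg/mL final each.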

[9] = p53 small molecule agonists, cell-based qHTS assay: qHTS cell viability counter screen (AID 1963581); also: nearly all actives have a fitted effect of over 45% in size
Outline: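 Counter screen read by CellTiter-Glo luminescence (ATP content, 30 min at room temperature), run in the same wells as the beta-lactamase reporter read. HCT-116 p53RE-bla cells saw compounds for 16 h at 37 C.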

[10] = target: 5-hydroxytryptamine receptor 2A (Homo sapiens) (UniProt P28223); experiment: 5-hydroxytryptamine receptor 2A (HTR2A) small molecule agonists, cell-based qHTS assay (AID 1963587); also: nearly all actives have a fitted effect of over 30% in size
Outline: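 HTR2A-CHO cells, plated 18 h at 37 C/5% CO2, dye-loaded 1 h at 37 C; compounds in DMSO added by pin tool (agonist mode). Intracellular calcium flux read as kinetic fluorescence on FDSS over 2 min at 1 s intervals.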

[11] = target: Muscarinic acetylcholine receptor M1 (Homo sapiens) (UniProt P11229); experiment: Cholinergic receptor muscarinic 1 (CHRM1) small molecule antagonists, cell-based qHTS assay (AID 1963588); also: nearly all actives have a fitted effect of over 40% in size
Outline: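 Compounds were tested at 15 concentrations in three independent runs. Dye-loaded CHRM1-CHO cells were exposed 5 min at room temperature before stimulation by acetylcholine added at 50nM. Intracellular calcium was read kinetically on FDSS for 3 min.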

[12] = target: Muscarinic acetylcholine receptor M1 (Homo sapiens) (UniProt P11229); experiment: Cholinergic receptor muscarinic 1 (CHRM1) small molecule agonists, cell-based qHTS assay (AID 1963589); also: nearly all actives have a fitted effect of over 35% in size
Outline: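 Agonist-mode calcium-flux screen: compounds at 15 concentrations, three independent runs, were pin-transferred onto dye-loaded human CHRM1-CHO cells. Fluorescence was then recorded kinetically every second over minutes.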

[13] = cAMP Responsive Elements (CRE) small molecule agonists, cell-based qHTS assay (AID 1963590)
Outline: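 Agonist mode: compound added to CRE-bla HEK 293T cells (2,000/well, 18 h after plating) for 3 h at 37 C/5% CO2. Reporter activity detected via FRET beta-lactamase substrate, 2 h room-temperature loading.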

[14] = target: Beta-2 adrenergic receptor (Homo sapiens) (UniProt P07550); experiment: Adrenergic beta2 receptor (ADRB2) small molecule antagonists, cell-based qHTS assay (AID 1963592); also: series mostly up to about 92 µM; nearly all actives have a fitted effect of over 50% in size
Outline: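 Assay format: CHO-ADRB2 cells, 18-20hr seeding at 37C/5% CO2, then compound plus 1nM isoproterenol agonist mix for 0.5hr RT. Homogeneous time-resolved fluorescence cAMP detection after 1hr, expressed as 665/615 nm ratio.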

[15] = target: Beta-2 adrenergic receptor (Homo sapiens) (UniProt P07550); experiment: Adrenergic beta2 receptor (ADRB2) small molecule agonists, cell-based qHTS assay (AID 1963593);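 also: CHO cells stably overexpressing human ADRB2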
Outline: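 CHO cells stably over-expressing ADRB2 were plated overnight at 37C, then dosed with compounds plus a stimulation mix containing 100uM IBMX and 25uM Ro-20-1724 for 0.5hr at room temperature. cAMP was measured by HTRF competition, 1hr.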

[16] = target: D(2) dopamine receptor (Homo sapiens) (UniProt P14416); experiment: Dopamine D2 receptor (DRD2) small molecule agonists, cell-based qHTS assay (AID 1963594); also: nearly all actives have a fitted effect of over 35% in size
Outline: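 HEK293 cells stably expressing DRD2 were cultured 24 h at 37 C, then given Ro20-1724 (0.1 mM final) and compounds for 10 min at room temperature. NKH477 (200nM) was then added for 30 min. cAMP was read by HTRF.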

[17] = target: D(2) dopamine receptor (Homo sapiens) (UniProt P14416); experiment: Dopamine D2 receptor (DRD2) small molecule antagonists, cell-based qHTS assay (AID 1963595; active = well fitted inhibition curve with a large enough effect in the signal ratio in the repeat runs, with a control signal flat; the % refers to the signal ratio)
Outline: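 In this cell-based antagonist screen, compounds act for 10 min at room temperature before a 30 min challenge with 12 nM quinpirole and 200 nM NKH477. cAMP is quantified by HTRF competition in DRD2-HEK293 cells containing 0.1 mM Ro20-1724.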

[18] = target: 5-hydroxytryptamine receptor 2A (Homo sapiens) (UniProt P28223); experiment: 5-hydroxytryptamine receptor 2A (HTR2A) small molecule antagonists, cell-based qHTS assay (AID 1963586); also: nearly all actives have a fitted effect of over 45% in size
Outline: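 CHO cells stably expressing human HTR2A were plated for 18 h at 37 C, then loaded with calcium dye for 1 h. Compounds were preincubated 5 min at room temperature before DOI (4 nM solution) was added. Kinetic fluorescence was read for 3 min.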

[19] = cAMP Responsive Elements (CRE) small molecule antagonists, cell-based qHTS assay (AID 1963591; active = well fitted inhibition curve with a large enough effect in the signal ratio in the repeat runs, not every such curve was filed as active; the % refers to the signal ratio)
Outline: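 Antagonist mode: compounds are added alongside the adenylyl cyclase activator NKH477 (0.25 uM final) to CRE-bla HEK293T cells for 3 h. LiveBLAzer FRET substrate, 2 h at room temperature, reports bla expression.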

[20] = p53 small molecule agonists, cell-based qHTS assay (AID 1963582; active = well fitted activation curve with a large enough effect in the signal ratio in the repeat runs, not every such curve was filed as active; the % refers to the signal ratio)
Outline: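 Read-out is beta-lactamase FRET fluorescence after 2 h at room temperature with LiveBLAzer B/G substrate. p53 response element-bla cells were treated 16 h at 37 C with compounds in DMSO, added 5 h after seeding.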

Measured: Potency

D(2) dopamine receptor (Homo sapiens), sequence (P14416 whole entry, looked up): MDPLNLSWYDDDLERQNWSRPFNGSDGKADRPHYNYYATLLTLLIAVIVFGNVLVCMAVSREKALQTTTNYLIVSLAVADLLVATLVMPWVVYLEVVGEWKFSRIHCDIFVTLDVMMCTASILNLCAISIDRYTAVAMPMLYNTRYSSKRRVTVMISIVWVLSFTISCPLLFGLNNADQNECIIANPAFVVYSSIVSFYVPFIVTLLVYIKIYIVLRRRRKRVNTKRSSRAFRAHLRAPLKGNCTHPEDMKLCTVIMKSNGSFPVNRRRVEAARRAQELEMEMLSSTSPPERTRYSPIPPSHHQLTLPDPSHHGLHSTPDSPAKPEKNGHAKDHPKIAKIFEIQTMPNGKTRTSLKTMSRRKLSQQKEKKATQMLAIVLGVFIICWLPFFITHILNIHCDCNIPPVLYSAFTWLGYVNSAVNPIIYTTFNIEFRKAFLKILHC
Gonadotropin-releasing hormone receptor (Homo sapiens), sequence (P30968 whole entry, looked up): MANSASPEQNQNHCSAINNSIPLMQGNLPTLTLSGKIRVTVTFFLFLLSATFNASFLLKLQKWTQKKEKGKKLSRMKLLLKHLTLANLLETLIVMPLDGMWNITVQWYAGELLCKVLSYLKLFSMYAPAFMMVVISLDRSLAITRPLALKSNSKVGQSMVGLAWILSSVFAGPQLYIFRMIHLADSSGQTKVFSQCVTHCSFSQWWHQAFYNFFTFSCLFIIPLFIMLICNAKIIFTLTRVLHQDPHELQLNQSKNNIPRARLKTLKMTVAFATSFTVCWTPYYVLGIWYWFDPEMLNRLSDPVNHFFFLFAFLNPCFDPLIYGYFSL
Muscarinic acetylcholine receptor M1 (Homo sapiens), sequence (P11229 whole entry, looked up): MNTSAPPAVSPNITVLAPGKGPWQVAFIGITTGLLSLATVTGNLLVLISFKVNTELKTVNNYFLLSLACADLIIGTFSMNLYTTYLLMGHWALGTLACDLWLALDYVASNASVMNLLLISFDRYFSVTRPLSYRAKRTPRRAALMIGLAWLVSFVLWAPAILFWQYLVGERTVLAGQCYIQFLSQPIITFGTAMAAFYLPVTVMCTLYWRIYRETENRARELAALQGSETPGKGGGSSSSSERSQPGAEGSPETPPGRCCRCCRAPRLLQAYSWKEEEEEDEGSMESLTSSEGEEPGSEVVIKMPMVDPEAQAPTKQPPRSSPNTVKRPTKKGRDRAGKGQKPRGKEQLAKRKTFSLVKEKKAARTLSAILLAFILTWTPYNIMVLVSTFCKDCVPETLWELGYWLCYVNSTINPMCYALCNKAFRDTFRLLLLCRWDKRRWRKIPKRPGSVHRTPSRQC
KiSS-1 receptor (Homo sapiens), sequence (Q969F8 whole entry, looked up): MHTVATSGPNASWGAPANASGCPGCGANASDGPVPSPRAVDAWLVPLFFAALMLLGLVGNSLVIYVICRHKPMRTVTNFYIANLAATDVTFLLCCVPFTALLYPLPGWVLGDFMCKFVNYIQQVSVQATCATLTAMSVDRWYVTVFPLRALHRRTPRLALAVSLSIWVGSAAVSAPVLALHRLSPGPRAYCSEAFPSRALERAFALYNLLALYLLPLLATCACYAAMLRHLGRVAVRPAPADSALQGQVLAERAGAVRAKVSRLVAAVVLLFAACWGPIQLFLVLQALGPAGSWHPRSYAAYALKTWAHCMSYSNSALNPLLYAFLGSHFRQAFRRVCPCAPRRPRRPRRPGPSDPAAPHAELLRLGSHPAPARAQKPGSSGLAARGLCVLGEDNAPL
Beta-2 adrenergic receptor (Homo sapiens), sequence (P07550 whole entry, looked up): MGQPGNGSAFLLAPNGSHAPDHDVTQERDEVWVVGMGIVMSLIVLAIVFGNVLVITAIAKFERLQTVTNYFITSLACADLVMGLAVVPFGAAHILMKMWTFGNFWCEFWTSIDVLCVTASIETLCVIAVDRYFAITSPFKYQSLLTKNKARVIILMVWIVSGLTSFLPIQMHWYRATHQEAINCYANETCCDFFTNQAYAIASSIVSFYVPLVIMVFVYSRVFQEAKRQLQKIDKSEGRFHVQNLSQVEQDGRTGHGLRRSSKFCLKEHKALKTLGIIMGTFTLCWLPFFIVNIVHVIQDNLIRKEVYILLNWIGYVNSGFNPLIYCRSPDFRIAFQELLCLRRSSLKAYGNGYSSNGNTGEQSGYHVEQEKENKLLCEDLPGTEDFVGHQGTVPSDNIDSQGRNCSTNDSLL
5-hydroxytryptamine receptor 2A (Homo sapiens), sequence (P28223 whole entry, looked up): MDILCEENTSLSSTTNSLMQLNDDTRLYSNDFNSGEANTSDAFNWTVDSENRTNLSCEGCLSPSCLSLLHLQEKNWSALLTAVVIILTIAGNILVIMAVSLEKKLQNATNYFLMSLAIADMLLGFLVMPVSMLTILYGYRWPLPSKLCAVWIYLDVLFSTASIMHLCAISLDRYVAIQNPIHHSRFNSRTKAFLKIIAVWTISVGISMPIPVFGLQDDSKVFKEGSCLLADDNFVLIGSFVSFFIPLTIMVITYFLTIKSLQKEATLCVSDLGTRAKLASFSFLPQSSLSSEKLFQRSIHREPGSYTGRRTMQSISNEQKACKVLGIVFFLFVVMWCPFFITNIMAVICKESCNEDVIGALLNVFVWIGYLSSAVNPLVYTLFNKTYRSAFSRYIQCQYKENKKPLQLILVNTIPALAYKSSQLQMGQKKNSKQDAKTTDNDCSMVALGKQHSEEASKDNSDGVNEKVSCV

CCOP(=S)(OCC)OP(=S)(OCC)OCC
active: [6] 18.2 µM
not listed: [18] | [19] | [20]
inactive: all other assays above

Cc1ccc(N)cc1C
active: [2] 9.77 µM
not listed: [13] | [15] | [20]
inactive: all other assays above

COP(=S)(OC)Oc1ccc(SC)c(C)c1
inactive and 24.3 µM (active): [2]
not listed: [13] | [18]
inactive: all other assays above

CCOC(=O)CP(=O)(OCC)OCC
not listed: [11] | [12] | [15]
inactive: all other assays above

N#Cc1nn(-c2c(Cl)cc(C(F)(F)F)cc2Cl)c(N)c1S(=O)C(F)(F)F (stereo unspecified)
active: [1] 61.5 µM
not listed: [10] | [13] | [19] | [20]
inactive: all other assays above

CCC12COCN1COC2
not listed: [8] | [15]
inactive: all other assays above

CN1C(=O)NC(=O)C(C)(C2=CCCCC2)C1=O (stereo unspecified)
not listed: [13] | [20]
inactive: all other assays above

CCOC(=O)C1OC1(C)c1ccccc1 (stereo unspecified)
not listed: [8] | [13]
inactive: all other assays above

CNC(C)(C)Cc1ccccc1
not listed: [6] | [9] | [15]
inactive: all other assays above

COP(=S)(OC)Oc1ccc(Sc2ccc(OP(=S)(OC)OC)cc2)cc1
not listed: [6] | [15]
inactive: all other assays above

CCN(CC)c1ccccc1
not listed: [6] | [16] | [18]
inactive: all other assays above

O=C(O)c1cc(Cl)ccc1Cl
not listed: [7] | [9]
inactive: all other assays above

O=[N+]([O-])c1c(Cl)c(Cl)c(Cl)c(Cl)c1Cl
active: [2] 27.2 µM and 54.5 µM
not listed: [6] | [13] | [15] | [18]
inactive: all other assays above

CN(C)N
not listed: [6] | [15]
inactive: all other assays above

CC(C)=CCN1CC[C@@]2(C)c3cc(O)ccc3C[C@@H]1[C@@H]2C
not listed: [6] | [11]
inactive: all other assays above
